Reference: PubChem BioAssay (NCATS)
Results filed as inconclusive are left out. Active and inactive are the calls of the source. Unless noted, calls come from the whole dose curve; as a rule, active = well fitted curve in the direction sought with a large enough effect; inconclusive = small, poorly fitted or top-dose-only effect, or another doubt; inactive = no such curve, though single readings can be large; an effect the other way counts as inactive or inconclusive.

Legend:
[1] = molecular target: Cytochrome P450 3A4 (Homo sapiens) (UniProt P08684); assay: qHTS Assay for Inhibitors and Substrates of Cytochrome P450 3A4 (AID 884); note: nearly all actives have a fitted effect of over 50% in size
Method in brief: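 Luminescent readout of luciferin produced by CYP3A4 (20 nM) dealkylation of Luciferin-PPXE, 25 uM (its KM). NADPH-driven reaction ran 60 min at RT after 10 min compound preincubation; data scaled to 57 uM ketoconazole as 100% inhibition.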

[2] = Confirmation and Secondary Assay for Modulators of Hemoglobin Beta Chain Splicing at IVS2 705 locus (AID 930);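 note: HeLa cells stably expressing the EGFP-705 splicing reporter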
Method in brief: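 HeLa cells stably carrying EGFP interrupted by mutant beta-globin IVS2-705 intron (CMV-driven) were seeded at 500 cells/well, treated next day with compound for 2 days at 37C; corrected splicing restores EGFP, read as total peak GFP intensity per well.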

[3] = molecular target: Tyrosyl-DNA phosphodiesterase 1 (Homo sapiens) (UniProt Q9NUW8); assay: Confirmation Assay for Inhibitors of Tyrosyl-DNA Phosphodiesterase (TDP1) (AID 489007); settings: recombinant human TDP1 enzymatic activity, dose-response; note: potency is the fitted concentration of half-maximal effect; nearly all actives have a fitted effect of over 40% in size
Method in brief: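 Compounds are preincubated 15 min at room temperature with 1 nM recombinant human Tdp1. The reaction starts on adding 15 nM FITC-phosphotyrosine DNA substrate, runs 5 min, and is detected by AlphaScreen beads after 10 min.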

[4] = molecular target: Ubiquitin carboxyl-terminal hydrolase 1 (Homo sapiens) (UniProt O94782); assay: Inhibitors of USP1/UAF1: Pilot qHTS (AID 504865); note: nearly all actives have a fitted effect of over 35% in size; note: potency is the fitted concentration of half-maximal effect
Method in brief: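 USP1/UAF1 complex (1nM) preincubated with compound 15 min at room temperature, then Ub-Rho substrate (150nM final) added. Fluorescence read kinetically at 480/540 nm, 6 reads every 60 seconds. Buffer: 50mM HEPES pH 7.8, 0.5mM EDTA, 0.1 mg/ml BSA, 1mM TCEP, 0.01% Tween-20.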

[5] = S16 Schwann cell viability assay (CellTiter-Glo assay) (AID 624031);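 note: cellular ATP luminescence as a viability measure; nearly all actives have a fitted effect of over 70% in size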
Method in brief: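 Native S16 rat Schwann cells in DMEM/10% FBS without phenol red were incubated overnight, then exposed to compounds for 24 h at 37 °C/5% CO2. Viability was read as ATP luminescence (CellTiter-Glo), normalized to no-cell wells and DMSO (0%).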

[6] = S16 Schwann cell PMP22 intronic element firefly luciferase assay (AID 624032); note: nearly all actives have a fitted effect of over 30% in size; note: potency is the fitted concentration of half-maximal effect
Method in brief: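 Rat S16 Schwann cells stably carrying firefly luciferase driven by a PMP22 intronic element, in 10% FBS, treated 24 h at 37 C. ONE-Glo luminescence normalized to PTC124 control and DMSO (0%); curves classed by r2, magnitude and activity.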

[7] = S16 Schwann cell PMP22 intronic element beta-lactamase assay (AID 624044; calls by dose curve; note: nearly all actives have a fitted effect of over 15% in size; note: potency is the fitted concentration of half-maximal effect); settings: S16 rat Schwann cells, PMP22 element beta-lactamase FRET, 24 h; ratio activity, negative = inhibition: at 38.3 µM (top of the series)
Method in brief: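 Beta-lactamase reporter under a PMP22 intronic regulatory element in stable S16 rat Schwann cells; 24 h compound exposure. 460 nm blue signal normalized between DMSO (0%) and potassium clavulanate, with 535 nm FRET tracking viability; curves classed by r2 and response.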

[8] = test system: CP266; assay: qHTS profiling for inhibitors of Plasmodium falciparum proliferation (AID 504749); note: nearly all actives have a fitted effect of over 60% in size; note: potency is the fitted concentration of half-maximal effect; settings: P. falciparum in erythrocytes, SYBR Green DNA, 72 h; series mostly up to 28.7 µM
Method in brief: (§1)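 Each compound contacts P. falciparum-infected red blood cells for 72 h at 37 C; lysis buffer (Tris, EDTA, saponin, Triton X, SYBR Green I) is added and fluorescence measured next morning; values normalized to controls.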

[9] = test system: W2; assay: as above; settings: P. falciparum in erythrocytes, SYBR Green DNA, 72 h; series mostly up to 28.7 µM
Method in brief: as §1

Measured: Potency

Chain of Ubiquitin carboxyl-terminal hydrolase 1 (Homo sapiens) (O94782 whole entry, looked up): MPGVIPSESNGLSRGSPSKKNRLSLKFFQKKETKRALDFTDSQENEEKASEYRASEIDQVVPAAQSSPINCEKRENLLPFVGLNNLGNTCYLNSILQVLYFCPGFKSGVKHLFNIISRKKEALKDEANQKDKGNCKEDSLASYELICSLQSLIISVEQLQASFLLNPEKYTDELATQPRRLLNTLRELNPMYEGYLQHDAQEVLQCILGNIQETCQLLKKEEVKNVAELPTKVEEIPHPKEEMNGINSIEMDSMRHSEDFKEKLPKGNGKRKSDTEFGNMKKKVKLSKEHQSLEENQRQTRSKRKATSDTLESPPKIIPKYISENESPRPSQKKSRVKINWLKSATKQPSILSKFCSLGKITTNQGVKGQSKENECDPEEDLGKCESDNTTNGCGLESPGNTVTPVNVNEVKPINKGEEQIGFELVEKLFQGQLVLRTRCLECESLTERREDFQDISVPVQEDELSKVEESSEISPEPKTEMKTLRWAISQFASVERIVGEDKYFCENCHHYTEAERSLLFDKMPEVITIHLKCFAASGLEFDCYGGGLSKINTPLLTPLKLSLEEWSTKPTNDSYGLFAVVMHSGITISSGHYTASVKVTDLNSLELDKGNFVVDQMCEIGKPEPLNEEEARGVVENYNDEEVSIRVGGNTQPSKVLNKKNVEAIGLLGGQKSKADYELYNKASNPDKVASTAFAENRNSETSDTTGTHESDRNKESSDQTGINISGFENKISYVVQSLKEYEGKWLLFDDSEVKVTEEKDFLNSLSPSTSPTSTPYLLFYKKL
Chain of Tyrosyl-DNA phosphodiesterase 1 (Homo sapiens) (Q9NUW8 whole entry, looked up): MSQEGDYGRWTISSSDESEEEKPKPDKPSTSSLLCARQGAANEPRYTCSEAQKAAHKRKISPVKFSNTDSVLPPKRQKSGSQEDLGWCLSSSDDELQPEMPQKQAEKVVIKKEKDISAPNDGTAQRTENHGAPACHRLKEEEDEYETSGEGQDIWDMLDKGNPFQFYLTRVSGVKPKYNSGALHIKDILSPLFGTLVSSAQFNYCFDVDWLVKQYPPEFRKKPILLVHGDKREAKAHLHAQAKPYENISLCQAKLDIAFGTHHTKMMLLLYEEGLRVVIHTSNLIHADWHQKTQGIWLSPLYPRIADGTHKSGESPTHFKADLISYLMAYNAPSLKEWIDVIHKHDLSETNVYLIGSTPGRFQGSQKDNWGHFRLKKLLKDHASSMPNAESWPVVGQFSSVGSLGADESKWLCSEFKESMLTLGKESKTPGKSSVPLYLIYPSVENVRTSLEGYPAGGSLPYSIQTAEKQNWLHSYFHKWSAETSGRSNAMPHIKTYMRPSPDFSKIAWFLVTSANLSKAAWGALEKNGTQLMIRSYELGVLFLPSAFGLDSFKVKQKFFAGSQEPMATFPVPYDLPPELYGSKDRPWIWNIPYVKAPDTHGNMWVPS
Chain of Cytochrome P450 3A4 (Homo sapiens) (P08684 whole entry, looked up): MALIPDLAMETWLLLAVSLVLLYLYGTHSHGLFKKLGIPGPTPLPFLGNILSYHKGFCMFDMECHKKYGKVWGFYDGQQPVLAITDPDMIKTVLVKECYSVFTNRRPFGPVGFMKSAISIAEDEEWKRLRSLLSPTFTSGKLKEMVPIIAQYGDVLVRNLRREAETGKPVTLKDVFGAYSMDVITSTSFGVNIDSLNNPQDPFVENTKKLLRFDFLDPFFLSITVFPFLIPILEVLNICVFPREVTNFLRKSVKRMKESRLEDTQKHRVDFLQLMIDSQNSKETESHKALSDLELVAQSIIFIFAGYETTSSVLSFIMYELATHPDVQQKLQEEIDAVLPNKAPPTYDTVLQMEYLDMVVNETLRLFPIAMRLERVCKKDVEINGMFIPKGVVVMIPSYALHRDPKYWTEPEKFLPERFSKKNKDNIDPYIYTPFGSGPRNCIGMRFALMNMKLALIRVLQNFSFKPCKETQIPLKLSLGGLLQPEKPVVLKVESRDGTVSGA

CO/N=C(/C(=O)NC1C(=O)N2C(C(=O)O)=C(COC(N)=O)CSC12)c1ccco1 (stereo not drawn)
active: [3] 6.31 µM
inactive: [1] | [2] | [4]

O=C(O)/C=C/c1ccc([N+](=O)[O-])o1
active: [3] 50.1 µM

CC(O)C(N)C(=O)O (stereo not drawn)
not listed: [1] | [2] | [3]
inactive: all other assays above

Cc1ccc(Nc2ncccc2C(=O)O)cc1C
not listed: [1] | [2] | [3]
inactive: all other assays above

CCN(CC)C(=O)Nc1ccc(OC[C@H](O)CNC(C)(C)C)c(C(C)=O)c1
not listed: [1] | [2] | [3]
inactive: all other assays above

O=C(CCc1n[nH]c(=O)[nH]c1=O)N/N=C/c1ccco1
active: [3] 31.6 µM

COc1ccc(-c2nc3c(c(SCC(=O)Nc4ccc(C(=O)O)cc4)n2)Cc2ccccc2O3)cc1
active: [3] 1.62 µM

COc1cccc2c1C(=O)c1c(O)c3c(c(O)c1C2=O)C[C@@](O)(C(=O)CO)C[C@@H]3OC1CC(N)C(O)C(C)O1 (stereo partly drawn)
active: [4] 50.1 µM | [7] 0.354 µM | [8] 3.38 µM | [9] 0.675 µM
inactive: [5] | [6]

Cc1ccc(S(=O)(=O)NC(=O)NC(C)Cc2ccccc2)cc1 (stereo not drawn)
inactive: [4] | [5] | [8] | [9]

Cc1nn(Cc2ccc(F)cc2)c(C)c1NC(=O)c1cc2ncc(Br)cn2n1
active: [3] 44.7 µM

NC(C(=O)O)c1ccc(O)cc1 (stereo not drawn)
not listed: [1] | [2] | [3]
inactive: all other assays above

CCCC[C@H](O)c1ccccc1
not listed: [1] | [2] | [3]
inactive: all other assays above

CC(=O)NC[C@@H]1CN(c2ccc(N3CCOCC3)c(F)c2)C(=O)O1
inactive: [4] | [5] | [7] | [8] | [9]

C=CC1CN2CCC1CC2[C@@H](O)c1ccnc2ccc(OC)cc12 (stereo partly drawn)
active: [6] 32.2 µM | [8] 0.953 µM | [9] 0.19 µM
inactive: [5] | [7]

CC(O)C1CCC2C3CCC4CC(O)CCC4(C)C3CCC12C (stereo not drawn)
inactive: [4] | [5] | [7] | [8] | [9]
